# High-throughput results from PubChem.
# FLuc counter: counter-screen for miR-21 project: firefly luciferase inhibitors or activators. P08659. hit rate 6.9% among 360,000. Potency, µM (highest dose often 57.5 µM), for inactives: at the top dose activity change, negative = inhibition, most hits filed as inhibitors. purified FLuc, Km substrates, luminescence inhibition. AID 588342;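 further: plate controls were vehicle for no effect and reference inhibitor for full effect; nearly all actives have a fitted effect of over 55% in size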
# Target sequence (P08659 whole entry, looked up): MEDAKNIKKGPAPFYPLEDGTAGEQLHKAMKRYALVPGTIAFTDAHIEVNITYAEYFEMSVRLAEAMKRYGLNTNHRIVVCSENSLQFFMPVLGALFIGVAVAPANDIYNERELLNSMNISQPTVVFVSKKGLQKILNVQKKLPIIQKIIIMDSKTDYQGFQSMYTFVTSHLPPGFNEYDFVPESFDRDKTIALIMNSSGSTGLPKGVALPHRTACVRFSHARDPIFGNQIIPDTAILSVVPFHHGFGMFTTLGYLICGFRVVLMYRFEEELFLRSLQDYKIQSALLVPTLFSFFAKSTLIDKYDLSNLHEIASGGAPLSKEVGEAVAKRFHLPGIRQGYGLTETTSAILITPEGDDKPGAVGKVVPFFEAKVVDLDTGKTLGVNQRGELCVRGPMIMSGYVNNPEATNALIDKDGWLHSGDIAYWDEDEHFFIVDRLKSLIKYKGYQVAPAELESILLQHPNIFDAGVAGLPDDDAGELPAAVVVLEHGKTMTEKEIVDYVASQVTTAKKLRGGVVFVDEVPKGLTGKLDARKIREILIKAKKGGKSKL
#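 Biochemical qHTS of compounds, final roughly 60 µM downward over six points, against 10 nM purified firefly luciferase using Km concentrations of substrates (10 uM D-luciferin, 10 uM ATP) in Tris acetate pH 7.5 buffer; luminescence output.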
# Rab9 prom act: Rab9 promoter activation; hit rate 2.8% among 320,000; AID 485297; Huh7 Rab9 promoter-luciferase reporter, luminescence, 24 h; Potency, µM (doses to about 9.22 µM), for the others: top-dose activation, negative = inhibition, actives largely listed as activators; further: % of control where 0% means no effect; nearly all actives have a fitted effect of over 60% in size
#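 Using Huh7 cells stably transfected with Rab9 promoter–luciferase, compounds were incubated 24 h at 37 °C, 5% CO2; luciferase luminescence was read 10 min after reagent addition.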
# Luc counter: counter-screen: inhibitors of Kinase-Glo firefly luciferase; Q27757; Kinase-Glo luciferase, ATP luminescence, 8 min; Potency, µM (series often up to 38.3 µM), for the others: at the top dose activity change, negative = inhibition, usual class: inhibitors; hit rate 0.28% among 200,000; AID 1379; further: on the % scale 0 is the no-effect control and ±100 the full control effect; nearly all actives have a fitted effect of over 60% in size
#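 Compound is pinned into ATP-containing buffer (10 uM ATP, imidazole pH 7.2, 7 mM MgCl2). Kinase-Glo luciferase reagent is then added. Light output is recorded following an 8-min room-temperature incubation.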
# ELG1 genotox: genotoxicity induction in ELG1-luciferase HEK293T cells. HEK293T ELG1-luciferase reporter, luminescence, 16 h. Potency, µM (doses to about 46 µM), inactives show at the top dose activity change, positive = activation, most hits filed as activators. hit rate 1.3% among 330,000; further: % of control where 0% means no effect; nearly all actives have a fitted effect of over 60% in size
#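 Step 1: seed 2,000 HEK293T ELG1-luciferase cells per well. Step 2: add compound or DMSO, incubate 16 hr at 37 °C. Step 3: ONE-Glo, 30 min at room temperature, read luminescence.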
# NPC1 promoter act: activators of NPC1 promoter; Potency, µM (top dose mostly 9.22 µM), without a hit: at the top dose activation, most hits filed as activators; hit rate 2.4% among 320,000; Huh7 NPC1 promoter luciferase reporter, 24 h; further: % of control where 0% means no effect; nearly all actives have a fitted effect of over 60% in size
#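 Huh7 reporter cells (NPC1 promoter driving luciferase) are dosed with compound for 24 h at 37 °C, 5% CO2; luciferase detection reagent is then added and luminescence measured after 10 min at ambient temperature.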
# SMN2 splice enh: SMN2 splice variant enhancement; HEK293 SMN2-luciferase splicing reporter, luminescence, 30-36 h; Potency, µM (top dose mostly 46.1 µM), for the others: at the top dose activity change, positive = activation, hits mostly activators; hit rate 2.8% among 210,000; further: % of control where 0% means no effect; nearly all actives have a fitted effect of over 55% in size
#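 HEK293 cells carry an SMN2 […]–luciferase reporter in which exon 7 inclusion puts luciferase in frame. Cells were plated 10-12 h before compound addition, then incubated 30-36 h at 37C. ONE-Glo luminescence was read; sodium butyrate at 4.5 mM final served as control.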
# * hit, by the source's call; ? = inconclusive; nt = no result shown; [ ] = another dose, or the depositor's remark. This is a sample that favours compounds with a hit; in the whole collection about 7.5% have one here. The call rests on the fitted dose curve; in most records, active means well fitted curve in the direction sought with a large enough effect; inconclusive means small, poorly fitted or top-dose-only effect, or another doubt; inactive means no such curve, though single readings can be large; an effect the other way counts as inactive or inconclusive. Potency means the concentration at half of the fitted maximal effect.
SMILES,FLuc counter,Rab9 prom act,Luc counter,ELG1 genotox,NPC1 promoter act,SMN2 splice enh
O=C(O)c1cccc([N+](=O)[O-])c1,nt,nt,nt,nt,nt,0%
O=C(CCCc1ccccc1)Nc1ccc2c(c1)OCCO2,2.1µM*,0.45µM*,1%,2.1µM*,0.5µM*,6.3µM*
COc1cc2ccccc2cc1C(=O)Nc1ccc(N2CCN(C)CC2)cc1,4.8µM*,3.5µM*,-2%,14µM*,?,50%
Cc1ccc(C(=O)O)cc1NC(=O)CSc1ncnc2sc3c(c12)CCC3,-15%,1%,nt,0%,-1%,nt
O=C(CSCn1nnc2c(=O)[nH]c(Cc3ccc(F)cc3)nc21)Nc1cccc(C(F)(F)F)c1,-6%,nt,nt,nt,nt,-1%
Nc1c(C(=O)NCc2ccc3c(c2)OCO3)nnn1-c1ccc(OC(F)(F)F)cc1,-3%,11%,-1%,1%,7%,-44%
CC(=O)Nc1nnc(SCC(=O)NC2CCCC2)s1,2%,0%,nt,-10%,-5%,nt
COc1ccc(-c2nc3ccccn3c2NCc2ccc3c(c2)OCO3)cc1,4.8µM*,?,-4%,14%,?,14µM*
Cc1ccc(-n2c(=O)c3c(cnn3C)n(CC(=O)Nc3cccc(Cl)c3)c2=O)cc1,3%,nt,nt,nt,nt,0%
Clc1ccc2nc(-c3ccccc3)[nH]c2c1,nt,nt,11µM*,nt,nt,nt
CC(Sc1nnc(NCc2ccccc2)s1)C(=O)Nc1ccc2c(c1)C(=O)c1ccccc1C2=O (stereo not given),?,?,-4%,8%,?,1.3µM*
O=C(Nc1ccc([N+](=O)[O-])cc1)c1ccccc1F,?,2.8µM*,2%,22%,?,16µM*
COC(=O)[C@H](Cc1ccccc1)NC(=O)NCc1ccc(C)cc1,21µM*,-7%,nt,0%,4%,nt
O=C(c1cc2cc(Cl)ccc2o1)N1CCCC1,?,20%,nt,?,23%,nt
COc1ccccc1CNC(=O)CC(c1ccc(F)cc1)N1Cc2ccccc2C1=O (stereo not given),-6%,nt,nt,nt,nt,nt
CCC(C)NS(=O)(=O)c1ccc(NC(=O)c2cccs2)cc1 (stereo not given),-1%,-2%,-2%,-2%,-8%,nt
O=C(Oc1ccccc1Cl)c1cc(-c2ccc3c(c2)OCCO3)on1,2.7µM*,nt,nt,nt,nt,nt
CCOC(=O)c1ccc(N2C=C(C(=O)OC)C(c3ccc(OC)c(O)c3)C(C(=O)OC)=C2)cc1,17µM*,1%,nt,5%,1%,nt
C[C@H](CO)N1C[C@H](C)[C@@H](CN(C)C(=O)Nc2ccccc2)Oc2c(NC(=O)C3CCCCC3)cccc2C1=O,nt,nt,nt,6%,nt,nt
CC(C)C[C@@H](CC(=O)N[C@H](CC(=O)N[C@@H]1CCCC[C@H]1C(=O)N[C@H](CC(=O)N[C@@H](CCC(=O)O)CC(=O)O)Cc1c[nH]c2ccccc12)C(C)C)NC(=O)[C@@H]1CCCC[C@H]1N,nt,nt,2%,nt,nt,20%
CC(=O)c1ccc2c(c1)C1C=CCC1C(C(=O)O)N2 (stereo not given),?,-14%,-9%,0%,2%,7%
O=C(NCc1ccc(Cl)cc1)c1cc(-c2ccco2)on1,-2%,13%,nt,5%,1%,nt
O=[N+]([O-])c1cccc(N/N=C/c2cc([N+](=O)[O-])ccc2O)c1,?,30%,6%,?,?,20%
Cc1ccc(NC(=O)Cn2c(=O)n(Cc3ccc4c(c3)OCO4)c(=O)c3ccccc32)cc1,3%,nt,nt,nt,nt,4%
Cc1cccc(/C(N)=N/OC(=O)COc2ccccc2Cl)c1,19µM*,16%,1%,?,22%,?
O=C(NC(=S)Nc1ccc2c(c1)OCCO2)c1cccc(Br)c1,11µM*,3.2µM*,0%,?,3.2µM*,13µM*
